# Measurements published in the supplement of paper PMC7724964.
# Target: T1, SPSB2 26-221 SPRY (domain begin residue: 26, domain end residue: 221), Q99619
# T1 chain: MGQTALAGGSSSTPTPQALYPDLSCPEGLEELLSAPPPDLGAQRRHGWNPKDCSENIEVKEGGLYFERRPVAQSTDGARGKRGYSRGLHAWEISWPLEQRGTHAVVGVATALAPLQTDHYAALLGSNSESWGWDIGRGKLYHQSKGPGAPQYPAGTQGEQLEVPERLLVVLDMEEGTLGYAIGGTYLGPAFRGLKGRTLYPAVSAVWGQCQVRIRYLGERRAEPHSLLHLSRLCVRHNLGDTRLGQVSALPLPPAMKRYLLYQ
# Assay: phage ELISA signal ratio (GST-PRM binding over GST background); higher = stronger binding of peptide-phage to the PRM
# Method in brief: (§1)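 Human peptide recognition domains were expressed in 96-well plates as fusions to the C-terminus of glutathione S-transferase (GST) and selected against an M13 phage library displaying randomized hexadecapeptides, cysteine-free and glycine-flanked, on the gene-8 major coat protein. Five selection rounds were run, and approximately 48 individual clones from rounds 4 and 5 were tested by phage ELISA. Each value is the ELISA signal on the GST-domain fusion divided by the signal on GST alone. Positive clones were sequenced.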
row,Binder,phage ELISA signal ratio
1,HLEQDWNGNWLMNEKD,41.2
2,DKYWPVDPNNNMPRFG,37.4
3,PEFLDENNNVDVGHTW,38.3
4,GFLDPNQNIVRETLIL,34.2
5,PARDINNNAATAYINV,39.5
6,EYTLDENANMEQLWEV,35.8
7,KQDYLNVTDWNNNAVM,44.7
8,WDLDWAVSDHNGNVMV,41.6
9,AGPDWNHNRLTFNHPQ,35.2
10,KKDWNNNIEAWLVGEE,36.6
11,MDWNNNWNHSLESTQN,36.1

# Target: T2, STAM 1-143 VHS (domain begin residue: 1, domain end residue: 143), Q92783
# T2 chain: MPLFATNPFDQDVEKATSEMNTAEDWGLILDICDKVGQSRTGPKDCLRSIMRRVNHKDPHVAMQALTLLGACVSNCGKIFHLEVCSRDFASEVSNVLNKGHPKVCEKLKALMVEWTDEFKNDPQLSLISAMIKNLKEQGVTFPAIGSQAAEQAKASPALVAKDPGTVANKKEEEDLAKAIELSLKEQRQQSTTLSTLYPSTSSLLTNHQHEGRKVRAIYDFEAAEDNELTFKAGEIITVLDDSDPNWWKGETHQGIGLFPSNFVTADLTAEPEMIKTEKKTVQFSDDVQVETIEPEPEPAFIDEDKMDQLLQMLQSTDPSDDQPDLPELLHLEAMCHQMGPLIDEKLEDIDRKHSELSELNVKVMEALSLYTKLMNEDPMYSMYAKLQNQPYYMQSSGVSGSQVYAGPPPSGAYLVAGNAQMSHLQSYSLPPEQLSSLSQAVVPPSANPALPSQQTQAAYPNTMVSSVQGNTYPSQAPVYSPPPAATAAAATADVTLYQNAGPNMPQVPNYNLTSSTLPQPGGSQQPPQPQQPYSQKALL
# Assay: as above
# Method in brief: as §1
row,Binder,phage ELISA signal ratio
1,PFDAWPIGWEIQQQYF,8.91
2,QERNHHDPHALWESLF,20.8
3,HESMVMFTDEFFQQYL,5.23

# Target: T3, TDRKH 290-430 TUDOR+SNase (domain begin residue: 290, domain end residue: 430), Q9Y2W6
# T3 chain: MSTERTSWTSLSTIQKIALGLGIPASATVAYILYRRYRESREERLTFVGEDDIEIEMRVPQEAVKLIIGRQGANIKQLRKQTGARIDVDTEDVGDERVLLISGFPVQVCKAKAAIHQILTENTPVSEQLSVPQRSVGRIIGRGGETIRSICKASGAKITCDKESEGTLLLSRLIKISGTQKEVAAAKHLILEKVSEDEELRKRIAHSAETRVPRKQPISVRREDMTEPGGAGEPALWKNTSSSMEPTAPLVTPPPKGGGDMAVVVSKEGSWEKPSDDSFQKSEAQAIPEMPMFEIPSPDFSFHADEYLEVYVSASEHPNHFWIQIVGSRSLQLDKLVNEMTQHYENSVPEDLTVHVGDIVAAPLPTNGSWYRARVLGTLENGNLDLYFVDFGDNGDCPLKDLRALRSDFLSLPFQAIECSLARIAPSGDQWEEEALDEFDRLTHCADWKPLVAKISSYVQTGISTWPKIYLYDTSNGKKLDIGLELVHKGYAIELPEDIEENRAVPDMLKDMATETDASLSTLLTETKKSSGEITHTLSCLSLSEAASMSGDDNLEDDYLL
# Assay: as above
# Method in brief: as §1
row,Binder,phage ELISA signal ratio
1,HELHGHLGPYGYPAGT,7.85
2,HEQNRMDVRNDGRTGF,8

# Target: T4, TERF1 58-268 TRF (domain begin residue: 58, domain end residue: 268), P54274
# T4 chain: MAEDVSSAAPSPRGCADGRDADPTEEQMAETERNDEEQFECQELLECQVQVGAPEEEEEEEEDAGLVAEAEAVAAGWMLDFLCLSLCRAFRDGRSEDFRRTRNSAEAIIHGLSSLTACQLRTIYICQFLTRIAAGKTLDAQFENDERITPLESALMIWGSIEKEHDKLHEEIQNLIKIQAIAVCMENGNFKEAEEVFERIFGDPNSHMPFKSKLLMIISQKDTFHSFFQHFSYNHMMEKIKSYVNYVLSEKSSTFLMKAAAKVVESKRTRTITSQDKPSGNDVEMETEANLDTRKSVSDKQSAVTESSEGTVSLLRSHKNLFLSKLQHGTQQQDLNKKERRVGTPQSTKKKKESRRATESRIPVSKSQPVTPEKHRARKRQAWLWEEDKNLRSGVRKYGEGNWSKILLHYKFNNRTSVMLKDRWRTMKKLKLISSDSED
# Assay: as above
# Method in brief: as §1
row,Binder,phage ELISA signal ratio
1,SFPLEFTTDYMYNLMA,18.2
2,MLFDDEAMYNWQWHLM,12.2
3,LGHTTAEMIDYMELQW,15.3

# Target: T5, SPSB4 1-273 SPRY (domain begin residue: 1, domain end residue: 273), Q96A44
# T5 chain: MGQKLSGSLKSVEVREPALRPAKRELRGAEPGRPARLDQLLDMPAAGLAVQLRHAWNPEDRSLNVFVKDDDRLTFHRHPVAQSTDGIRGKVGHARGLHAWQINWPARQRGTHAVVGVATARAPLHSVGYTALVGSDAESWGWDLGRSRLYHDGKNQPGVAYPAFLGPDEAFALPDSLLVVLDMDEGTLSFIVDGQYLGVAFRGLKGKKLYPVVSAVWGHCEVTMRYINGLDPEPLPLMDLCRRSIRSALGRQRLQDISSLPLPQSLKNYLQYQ
# Assay: as above
# Method in brief: as §1
row,Binder,phage ELISA signal ratio
1,QMDYNQNMPSIQWARE,8.15

# Target: TLN2 312-417 IRS (domain begin residue: 312, domain end residue: 417), Q9Y4G6
# Assay: as above
# Method in brief: as §1
# TLN2 312-417 IRS (domain begin residue: 312, domain end residue: 417), Q9Y4G6, sequence (Q9Y4G6 whole entry): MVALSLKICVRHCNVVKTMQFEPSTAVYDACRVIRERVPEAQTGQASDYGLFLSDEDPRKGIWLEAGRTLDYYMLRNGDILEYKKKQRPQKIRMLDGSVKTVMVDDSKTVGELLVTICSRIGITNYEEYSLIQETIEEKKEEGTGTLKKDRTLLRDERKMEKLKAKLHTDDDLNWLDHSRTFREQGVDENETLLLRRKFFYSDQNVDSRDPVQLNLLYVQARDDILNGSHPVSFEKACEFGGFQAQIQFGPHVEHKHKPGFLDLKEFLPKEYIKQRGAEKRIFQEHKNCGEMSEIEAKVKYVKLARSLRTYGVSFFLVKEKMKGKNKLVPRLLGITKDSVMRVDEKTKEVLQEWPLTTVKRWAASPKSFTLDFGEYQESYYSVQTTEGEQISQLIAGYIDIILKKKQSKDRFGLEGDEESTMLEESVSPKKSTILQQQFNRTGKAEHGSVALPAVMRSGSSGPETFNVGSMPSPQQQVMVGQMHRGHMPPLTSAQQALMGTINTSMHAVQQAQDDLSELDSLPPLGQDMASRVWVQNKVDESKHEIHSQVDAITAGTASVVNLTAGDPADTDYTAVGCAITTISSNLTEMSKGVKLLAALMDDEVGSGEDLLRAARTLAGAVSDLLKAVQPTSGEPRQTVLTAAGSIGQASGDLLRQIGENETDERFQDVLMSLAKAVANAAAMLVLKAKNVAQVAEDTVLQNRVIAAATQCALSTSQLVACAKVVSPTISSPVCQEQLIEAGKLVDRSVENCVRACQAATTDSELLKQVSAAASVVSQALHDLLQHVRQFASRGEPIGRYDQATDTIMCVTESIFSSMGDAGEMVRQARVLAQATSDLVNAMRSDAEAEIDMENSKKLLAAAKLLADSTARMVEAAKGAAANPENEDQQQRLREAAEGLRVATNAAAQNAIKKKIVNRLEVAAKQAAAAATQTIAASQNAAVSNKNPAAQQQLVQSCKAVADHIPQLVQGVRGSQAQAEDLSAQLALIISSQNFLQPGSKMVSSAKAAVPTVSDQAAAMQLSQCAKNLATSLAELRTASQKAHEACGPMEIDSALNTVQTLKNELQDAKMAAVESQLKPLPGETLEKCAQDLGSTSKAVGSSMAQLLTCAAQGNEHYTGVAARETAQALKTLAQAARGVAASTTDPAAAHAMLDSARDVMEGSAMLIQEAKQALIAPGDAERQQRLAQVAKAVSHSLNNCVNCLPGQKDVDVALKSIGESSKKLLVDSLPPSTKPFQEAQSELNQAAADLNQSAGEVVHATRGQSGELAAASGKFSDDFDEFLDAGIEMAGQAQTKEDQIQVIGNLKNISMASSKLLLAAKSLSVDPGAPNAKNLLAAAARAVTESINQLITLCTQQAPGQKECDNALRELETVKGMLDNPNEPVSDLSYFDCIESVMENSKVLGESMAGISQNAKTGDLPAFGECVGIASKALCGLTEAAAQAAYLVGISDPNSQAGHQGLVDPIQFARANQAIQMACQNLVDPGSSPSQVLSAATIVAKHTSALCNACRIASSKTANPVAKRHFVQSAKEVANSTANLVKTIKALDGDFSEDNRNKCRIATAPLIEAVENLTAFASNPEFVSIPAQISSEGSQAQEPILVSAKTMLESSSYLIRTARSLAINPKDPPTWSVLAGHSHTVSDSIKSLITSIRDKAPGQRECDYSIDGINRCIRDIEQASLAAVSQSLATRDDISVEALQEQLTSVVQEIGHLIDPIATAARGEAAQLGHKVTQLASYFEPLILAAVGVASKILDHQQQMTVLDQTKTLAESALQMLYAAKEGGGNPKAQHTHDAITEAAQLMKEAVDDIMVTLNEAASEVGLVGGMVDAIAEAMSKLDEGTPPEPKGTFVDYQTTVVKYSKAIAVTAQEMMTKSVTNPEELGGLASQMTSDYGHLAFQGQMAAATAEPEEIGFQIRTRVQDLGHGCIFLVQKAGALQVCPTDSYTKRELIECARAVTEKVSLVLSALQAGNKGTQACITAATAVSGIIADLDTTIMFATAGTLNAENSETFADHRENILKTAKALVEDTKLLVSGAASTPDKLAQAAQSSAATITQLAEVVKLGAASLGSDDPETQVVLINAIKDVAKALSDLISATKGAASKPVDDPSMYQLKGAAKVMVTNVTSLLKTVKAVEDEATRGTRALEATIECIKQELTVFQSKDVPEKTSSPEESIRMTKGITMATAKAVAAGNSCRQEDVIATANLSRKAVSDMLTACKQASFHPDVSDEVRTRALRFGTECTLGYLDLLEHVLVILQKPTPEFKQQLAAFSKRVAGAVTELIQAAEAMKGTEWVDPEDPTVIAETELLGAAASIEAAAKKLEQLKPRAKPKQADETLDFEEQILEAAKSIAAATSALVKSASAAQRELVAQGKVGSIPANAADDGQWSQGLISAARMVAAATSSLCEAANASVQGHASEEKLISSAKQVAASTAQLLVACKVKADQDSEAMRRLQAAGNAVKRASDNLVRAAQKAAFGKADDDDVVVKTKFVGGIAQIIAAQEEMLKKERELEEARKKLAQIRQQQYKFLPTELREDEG
row,Binder,phage ELISA signal ratio
1,NENGSYEEHLAWTWGF,17.6
2,VENVYYGPYQWEGSFQ,15.4
3,NQDRVWVGNSAFKSPD,22
4,DMVWTNSFLHSHSQLV,19.5

# Target: T6, TDRD1 261-449 TUDOR (domain begin residue: 261, domain end residue: 449), Q9BXT4
# T6 chain: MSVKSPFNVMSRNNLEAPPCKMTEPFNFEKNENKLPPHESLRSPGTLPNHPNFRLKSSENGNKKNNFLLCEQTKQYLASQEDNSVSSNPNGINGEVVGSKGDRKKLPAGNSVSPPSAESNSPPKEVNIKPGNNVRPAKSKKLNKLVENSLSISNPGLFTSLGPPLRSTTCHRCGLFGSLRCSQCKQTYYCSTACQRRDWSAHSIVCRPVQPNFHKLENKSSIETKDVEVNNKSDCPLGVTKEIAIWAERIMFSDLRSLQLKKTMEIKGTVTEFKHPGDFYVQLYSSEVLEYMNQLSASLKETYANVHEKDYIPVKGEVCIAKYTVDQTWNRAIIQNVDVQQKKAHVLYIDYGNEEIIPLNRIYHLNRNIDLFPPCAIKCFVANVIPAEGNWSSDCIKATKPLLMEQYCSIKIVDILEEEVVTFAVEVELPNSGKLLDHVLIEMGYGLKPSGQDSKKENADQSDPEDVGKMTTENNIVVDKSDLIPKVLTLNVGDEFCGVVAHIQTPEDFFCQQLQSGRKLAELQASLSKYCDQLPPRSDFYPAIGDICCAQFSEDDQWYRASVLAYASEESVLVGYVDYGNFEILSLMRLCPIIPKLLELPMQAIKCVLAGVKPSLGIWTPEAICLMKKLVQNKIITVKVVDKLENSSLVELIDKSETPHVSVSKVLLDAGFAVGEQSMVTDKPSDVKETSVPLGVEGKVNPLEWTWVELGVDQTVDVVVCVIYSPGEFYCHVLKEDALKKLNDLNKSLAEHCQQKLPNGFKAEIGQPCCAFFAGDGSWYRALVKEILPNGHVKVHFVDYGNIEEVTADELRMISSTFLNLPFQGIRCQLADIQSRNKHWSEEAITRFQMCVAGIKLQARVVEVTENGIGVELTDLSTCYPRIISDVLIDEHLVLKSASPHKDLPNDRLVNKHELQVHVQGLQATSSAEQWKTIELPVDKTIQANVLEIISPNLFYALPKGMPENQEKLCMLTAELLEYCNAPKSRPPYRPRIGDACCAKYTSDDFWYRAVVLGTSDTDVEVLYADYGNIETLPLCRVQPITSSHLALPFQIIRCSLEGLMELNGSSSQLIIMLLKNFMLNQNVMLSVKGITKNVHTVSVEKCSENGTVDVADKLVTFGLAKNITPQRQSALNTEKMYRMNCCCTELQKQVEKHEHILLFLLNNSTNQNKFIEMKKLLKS
# Assay: as above
# Method in brief: as §1
row,Binder,phage ELISA signal ratio
1,EPGHWMEWIWDTIELE,9.32
2,WNQWQEWTTDHGVLLE,7.12
3,IWDQWYEWNSEWDRLP,3.57

# Target: T7, TCEA2 231-299 TFIIS_C (domain begin residue: 231, domain end residue: 299), Q15560
# T7 chain: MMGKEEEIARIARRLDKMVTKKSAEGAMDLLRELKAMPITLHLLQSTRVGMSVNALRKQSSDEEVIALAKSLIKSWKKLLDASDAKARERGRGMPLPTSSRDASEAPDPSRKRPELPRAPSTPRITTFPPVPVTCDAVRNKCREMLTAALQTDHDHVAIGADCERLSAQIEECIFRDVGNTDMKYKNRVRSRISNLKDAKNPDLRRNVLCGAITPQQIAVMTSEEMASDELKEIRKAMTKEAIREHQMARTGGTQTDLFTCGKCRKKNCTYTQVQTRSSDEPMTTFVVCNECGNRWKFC
# Assay: as above
# Method in brief: as §1
row,Binder,phage ELISA signal ratio
1,EQWTWEPMWEWMTITD,5.86

# Target: SUB1 58-127 PC4 (domain begin residue: 58, domain end residue: 127), P53999
# Assay: as above
# Method in brief: as §1
row,Binder,phage ELISA signal ratio
1,DEEEWWWQFQSHQLPE,8.77
